High-throughput results (PubChem BioAssay)
Six1-Eya2 blk – blocks human Six1 binding to Eya2; AlphaScreen GST-Six1/His-Eya2 binding, biochemical; hits give low values; activity change, % (concentration not given with the values); 360,000 tested, 0.56% active; in the data active means activity change below about -65%; inconclusive means mostly about -30% to -63%
Target sequence (O00167 whole entry, looked up): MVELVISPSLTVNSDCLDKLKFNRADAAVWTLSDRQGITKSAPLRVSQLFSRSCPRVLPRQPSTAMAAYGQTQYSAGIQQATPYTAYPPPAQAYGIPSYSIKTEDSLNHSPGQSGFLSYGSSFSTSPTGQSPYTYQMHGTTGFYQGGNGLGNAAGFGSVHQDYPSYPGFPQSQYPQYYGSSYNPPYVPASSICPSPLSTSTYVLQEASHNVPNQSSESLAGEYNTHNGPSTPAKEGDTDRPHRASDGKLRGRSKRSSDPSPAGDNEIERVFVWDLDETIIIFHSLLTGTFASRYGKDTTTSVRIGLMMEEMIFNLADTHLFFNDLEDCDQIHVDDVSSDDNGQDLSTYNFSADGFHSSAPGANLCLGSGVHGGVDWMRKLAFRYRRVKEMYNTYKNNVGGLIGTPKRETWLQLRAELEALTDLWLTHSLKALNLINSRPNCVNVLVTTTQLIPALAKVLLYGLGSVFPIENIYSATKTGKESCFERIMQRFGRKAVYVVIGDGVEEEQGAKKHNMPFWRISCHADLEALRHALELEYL
Target sequence (Q15475 whole entry, looked up): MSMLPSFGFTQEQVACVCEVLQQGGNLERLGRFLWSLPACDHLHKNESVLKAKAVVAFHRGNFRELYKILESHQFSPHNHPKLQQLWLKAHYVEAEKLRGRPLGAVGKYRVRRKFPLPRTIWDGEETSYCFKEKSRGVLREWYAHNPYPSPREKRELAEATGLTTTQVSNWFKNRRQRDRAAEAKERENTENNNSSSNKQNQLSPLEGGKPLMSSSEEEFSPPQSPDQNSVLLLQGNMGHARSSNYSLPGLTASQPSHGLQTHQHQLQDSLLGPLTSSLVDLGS
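Compounds are tested against tagged Six1 and Eya2 proteins bridged by glutathione donor and nickel acceptor beads; after a one-hour incubation at 37 °C without light, AlphaScreen emission is recorded.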
Gal4-VP16 FLuc – Gal4-VP16 reporter inhibition counter-screen. Drosophila S2 Gal4-VP16 UAS-luciferase, luminescence, 20 h. Potency, µM (doses to about 53.6 µM), actives largely listed as inhibitors. 310,000 tested, 3.5% active;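 further: Gal4-VP16 expression switched on by copper sulfate through the metallothionein promoter; nearly all actives have a fitted effect of over 50% in size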
CBFb RUNX1 block – inhibitors of human CBF-beta and RUNX1 interaction; Q01196+Q13951; AlphaScreen CBFb-His/RUNX1-biotin binding, biochemical; Potency, µM (titrated, usually from 59.8 µM), hits mostly inhibitors; 230,000 tested, under 10 active; AID 1477
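Inhibition was taken as any reduction in AlphaScreen signal from the CBF-beta–RUNX1 pair (His and biotin tags, 30 nM each), measured after compound (15 min) and bead (90 min) incubations at room temperature.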
RORg inh – blocks mouse ROR gamma transcriptional activity; P51450; Drosophila S2 Gal4-RORgamma UAS-luciferase reporter, 20 h; Potency, µM (highest dose often 53.6 µM), actives largely listed as inhibitors; 310,000 tested, 5.4% active; AID 2551; further: nearly all actives have a fitted effect of over 60% in size
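Luciferase reporter read in Schneider cells carrying Gal4-RORγ (mouse) and UAS-Photinus luciferase; cells given compound 1 h before 700 uM copper sulfate induction, then incubated 20 h at ambient temperature.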
MBNL1 CUG block – inhibitors of human MBNL1 binding to CUG repeat RNA; Q9NR56; TR-FRET MBNL1-His/biotin-(CUG)12 binding, 665/545 ratio; Potency, µM (doses to about 57.5 µM), hits mostly inhibitors; 280,000 tested, 0.036% active; active means well fitted inhibition curve with a large enough effect in the signal ratio, with a control signal flat, not every such curve was filed as active; inconclusive means small, poorly fitted or top-dose-only effect, or effect the other way, or a change in a side signal; inactive means no such curve, though single readings can be large or run the other way; the % refers to the signal ratio
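Inhibition of protein-RNA binding appears as loss of TR-FRET between terbium anti-His antibody on MBNL1-His and streptavidin-XL665 on biotin-(CUG)12. Activity is normalized to buffer-only and uninhibited-complex controls.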
CtBP-E1A inh – CtBP/E1A binding inhibition; activity change, % (concentration not given with the values); 340,000 tested, 0.49% active; AlphaScreen GST-E1A/His-CtBP binding, 1536-well; hits give low values; in the data active means activity change below about -65%; inconclusive means mostly about -30% to -63%
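Steps: dispense buffer (Tris pH 8.0, NaCl 300 mM, TCEP 1 mM, BSA, Tween 20); add 5X protein mix (GST-E1A, His-CtBP, 125 nM each); pin 23 nL compound; 2 h at 37 °C, dark; add 5X beads (50 ug/mL); 1 h; read.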
Numbers stand for hits; . = inactive; ? = inconclusive; / = no result shown; [ ] = remark or other dose. A selection: hits, their analogues and other compounds. The true share with any hit is near 5.5%. Unless noted, the call rests on the fitted dose curve; in most records, active means well fitted curve in the direction sought with a large enough effect; inconclusive means small, poorly fitted or top-dose-only effect, or another doubt; inactive means no such curve, though single readings can be large; an effect the other way counts as inactive or inconclusive.

SMILES	Six1-Eya2 blk	Gal4-VP16 FLuc	CBFb RUNX1 block	RORg inh	MBNL1 CUG block	CtBP-E1A inh
Cc1ccc(NC(=S)N2CCCCC2)cc1C	.	?	.	4.5µM	.	.
COc1ccccc1CN(C)C(=O)c1ccccc1SCC(=O)N1CCCC1	.	/	/	/	/	.
COc1ccc(C(=O)NCC(=O)N/N=C/c2ccco2)cc1OC	.	.	/	.	?	.
Cc1cc(C(=O)CSc2nc3ccccc3[nH]2)c(C)n1Cc1ccco1	.	16µM	.	?	/	.
COc1ccc(NC(=O)c2ccc(-c3ccc([N+](=O)[O-])cc3)o2)cc1	.	.	.	.	?	.
O=C(c1cc(-c2ccc3c(c2)OCO3)on1)N1CCCCC1	.	11µM	/	?	.	.
COc1ccc(-c2cc(-c3ccccc3O)[nH]n2)cc1	.	16µM	.	6.3µM	.	.
COc1ccc(-c2cc3nc(CCl)[nH]c(=O)c3s2)cc1	.	10µM	/	?	?	.
COc1ccc(C(=O)NCc2nnc(SCC(=O)Nc3nc4ccc(C)cc4s3)o2)cc1OC	.	7.9µM	.	7.9µM	/	.
CCCn1c2ccccc2c2nnc(SCc3[nH]c(=O)[nH]c3C(=O)CCCCC(=O)OCC)nc21	.	?	.	?	?	.
O=C1CC2(CCN(C(=O)C3CC(=O)N(c4ccc(F)cc4)C3)CC2)Oc2ccccc21 (stereo unspecified)	.	/	/	/	/	.
CCOC(=O)N1CCN(Cc2cc(Cl)c3cccnc3c2O)CC1	-78	0.089µM	.	0.13µM	?	-91
Cc1ccc(NC(=O)CCNC(=O)c2ccccc2Cl)cc1S(=O)(=O)N1CCOCC1	.	/	/	/	/	.
Cc1[nH]n2c(=O)c3c(nc2c1-c1ccccc1)CCC3	.	?	.	13µM	.	.
CCn1c(COC(=O)CNC(=O)c2ccccc2)nc2cc(S(=O)(=O)N(C)C)ccc21	.	/	/	/	/	.
O=C(Cc1ccccc1)N/N=C/c1cc(Br)cc(Cl)c1O	?	1.26µM	.	0.562µM	.	?
O=c1[nH]nc(N/N=C/c2ccccc2OC(F)F)c(=O)[nH]1	.	.	.	.	/	.
COCC(=O)N/N=C/c1c(C)[nH]n(-c2ccccc2)c1=O	-76.8	?	.	0.631µM	.	-89.8
C=CCn1c(=S)[nH]c2sc3c(c2c1=O)CCCC3	.	0.71µM	/	0.4µM	.	/
Cc1ccc(S(=O)(=O)CCC(=O)Nc2nnc(-c3ccco3)o2)cc1	.	/	/	/	/	.
Nn1cnnc1SCC(=O)Nc1ccc(C2CCCCC2)cc1	.	.	.	.	.	.
CCc1cccc(Nc2c3c(nc4ncnn24)CCC3)c1	.	15.8µM	.	10µM	.	/
C=CSc1sc(Cl)c(N2CCOCC2)c1[N+](=O)[O-]	.	.[10 µM]	.	.	?	.
C[C@H]1[C@H](C)CC[C@]2(C(=O)O)CC[C@]3(C)C(=CCC4[C@@]5(C)C[C@@H](O)[C@H](O)[C@@](C)(CO)[C@@H]5CC[C@]43C)[C@H]12 (stereo partly specified)	/	.	.	11µM	/	/
Nc1c(-c2n[nH]c(=S)n2-c2ccc(Cl)cc2Cl)cnn1-c1ccccc1	.	.	.	2.8µM	.	.
SMILES	Six1-Eya2 blk	Gal4-VP16 FLuc	CBFb RUNX1 block	RORg inh	MBNL1 CUG block	CtBP-E1A inh
CCCC(=O)NC(c1cccs1)c1cc([N+](=O)[O-])c2cccnc2c1O (stereo unspecified)	-90	4µM	/	5.6µM	.	-85
c1ccc(COc2cccc(-c3cc4nc(NCc5ccc6c(c5)OCO6)ccn4n3)c2)cc1	.	/	/	/	/	.
CCOC(=O)c1ccc(S(=O)(=O)Nc2nc3cc(S(=O)(=O)NC4=NCCCCC4)ccc3s2)cc1	.	?	.	14µM	.	.
Cc1ccccc1CSCC(=O)NC(=O)NCc1ccco1	.	?	.	.	.	.
C(=C\c1ccccc1)/CN1CCN(c2ncnc3c2oc2ccccc23)CC1	.	17.8µM	.	?	.	.
Cc1sc2ncnc(NC3CCN(Cc4ccccc4)CC3)c2c1C	.	16µM	.	?	.	.
Cc1sc2nc(CN(C(=O)NC3CCCCC3)C3CCCC3)[nH]c(=O)c2c1C	.	14µM	.	8.9µM	?	.
C=CCN(CC=C)C(=O)c1cccc(OC2CCN(CC(C)(C)C)CC2)c1	.	.	/	.	.	.
Nc1[nH]nc2nc3ccccc3cc12	.	.	.	.	?	.
O=C(NC(=S)Nc1ccccc1Cl)c1cncc(Br)c1	.	4.47µM	/	2.51µM	.	.
COc1ccc(CCN2CC(C(=O)NCCc3cccc(F)c3)CCC2=O)cc1 (stereo unspecified)	.	.	/	.	.	.
S=C(Nc1ccc2nsnc2c1)N1CCCC1	.	11µM	?	7.9µM	?	.
COc1cc(NC(=S)NC(=O)c2ccccc2C)ccc1NC(=O)c1cccs1	.	8.9µM	.	2.5µM	.	.
OC(c1ccc(F)c(F)c1)c1nc(-c2cccc3cccnc23)cs1 (stereo unspecified)	.	/	/	/	/	.
CC(=N/O)/C(C)=N\NC(=O)c1ccccn1	.	5µM	.	6.3µM	.	?
Cc1ccc(-c2nc(-c3ccccn3)no2)cc1	.	2µM	.	0.891µM	.	.
c1ccc(-c2noc(-c3cccc4ccccc34)n2)nc1	.	10µM	.	?	?	.
O=c1[nH]c(SCc2nc3ccccc3n2Cc2ccccc2)nc2ccccc12	.	?	.	4.5µM	.	.
Clc1cccc(-c2nc(-c3ccccn3)no2)c1	.	8.91µM	.	5.01µM	.	.
O=C(O)[C@H](Cc1c[nH]c2ccccc12)Nc1ncccc1[N+](=O)[O-]	.	.	/	.	?	/
CCOC(=O)c1nn(-c2cc(C(=O)OC)cc(C(=O)OC)c2)cc1O	.	.	.	.	.	.
CS(=O)(=O)N1CCC2(CCCN(C(=O)Nc3ccccc3)C2)CC1	/	.	/	.	/	/
S=C(Nc1ccccc1Cl)N1CCN(Cc2ccccc2)CC1	.	.	.	?	.[11.5 µM]	.
CCN(Cc1ccccc1)C(=O)c1ccc(N(C)S(=O)(=O)c2ccc(C)cc2)cc1	.	/	/	/	/	.
c1ccc(CSCc2cn3ccccc3n2)cc1	.	.	.	13µM	.	.
SMILES	Six1-Eya2 blk	Gal4-VP16 FLuc	CBFb RUNX1 block	RORg inh	MBNL1 CUG block	CtBP-E1A inh
C/C(=N\NC(=O)Nc1ccccc1)c1ccc2ccccc2c1	.	?	.	.	/	.
CC(=O)Nc1nc(C2COc3ccccc3O2)cs1 (stereo unspecified)	.	.[0.365 µM]	.	13µM	.	.
O=C1NC(=O)C(c2cn(-c3ccccc3)nc2-c2ccc(F)cc2)N1 (stereo unspecified)	.	.	.	.	.	.
COc1ccc(-c2nc3ccccc3n2OCC(=O)O)cc1	.	13µM	.	?	.	.
O=C(O)c1ccc2c(c1)C(=O)N([C@]1(C(=O)O)C[C@H]1c1ccccc1)C2=O	/	.	.	.	/	/
C=CCn1c(SCC(=O)Nc2ccc3c(c2)OCO3)nnc1-c1cc(Br)ccc1O	-85	?	.	?	.	-92
Cc1cc(C(=O)c2ccccc2)c(NC(=O)CCl)s1	.	.	.	.[10 µM]	/	.
O=C1C(Cl)=C(NCCN2CCOCC2)C(=O)c2ccccc21	.	?	/	?	?	.
